“And” between values parts separate entries of the source, which are not always exact repeats. Equal entries are not always repeated. Hit rate of the full screen: of about 350,000 compounds, about 1,200 (0.34%) were called active. A call without a number means that no potency is given here. Another 3% or so got no clear call; they are omitted. Calls follow the shape of the dose curve; as a rule, active = well fitted inhibition curve with a large enough effect; inconclusive = small, poorly fitted or top-dose-only effect; inactive = no such curve, though single readings can be large or run the other way. The full list was thinned out, with actives kept by preference. Some structures have more than one record in an assay (separate samples or runs), and their calls can disagree. Positions of bridges follow the written chain, without caps; N, C: chain ends. Non-standard residues stand in square brackets, D forms with d. Residues, ends and D or L forms follow the SMILES beside them. *: point of attachment. X1 = CC[C@H](C)CCCCC(=O)*; Dab = NCC[C@H](N)C(=O)O
What follows are compounds tested against DNA repair nuclease/redox regulator APEX1 (Homo sapiens) (UniProt P27695) (assay: qHTS Assay for Inhibitors of the Human Apurinic/apyrimidinic Endonuclease 1 (APE1)). Settings: recombinant APE1, TAMRA/BHQ-2 abasic DNA cleavage fluorescence; activity change, negative = inhibition: at 65.8 µM (top of the series).
Outline: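 Readout is kinetic fluorescence (ex 525, em 598 nm) from cleavage of 50 nM TAMRA/BHQ-2 THF abasic duplex by 0.75 nM APE1, compound added 15 min beforehand at RT.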
Also: nearly all actives have a fitted effect of over 55% in size.
Potency is read from the fitted curve at half-maximal effect.

Chain of DNA repair nuclease/redox regulator APEX1 (Homo sapiens) (P27695 whole entry, looked up): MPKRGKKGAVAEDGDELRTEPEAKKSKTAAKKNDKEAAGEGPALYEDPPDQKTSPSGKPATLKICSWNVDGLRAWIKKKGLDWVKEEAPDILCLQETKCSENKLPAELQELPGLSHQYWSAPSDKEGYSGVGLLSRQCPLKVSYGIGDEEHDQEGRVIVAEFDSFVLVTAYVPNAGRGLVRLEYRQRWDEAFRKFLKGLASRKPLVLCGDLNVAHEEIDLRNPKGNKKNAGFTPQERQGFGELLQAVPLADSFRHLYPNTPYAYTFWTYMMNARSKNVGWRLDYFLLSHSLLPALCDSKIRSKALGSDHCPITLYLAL

| SMILES | Potency | activity change, negative = inhibition |
| --- | --- | --- |
| COC(=O)CC1c2ccccc2C(Cc2ccc(OC)cc2)=C(C)N1C(=O)OC (centres undefined) | – | -8.37% [at 12.4 µM] (inactive) |
| O=C1c2cccc3cccc(c23)C(=O)N1CCCCCc1n[nH]c(=S)o1 | inactive | – |
| COC(=O)[C@@]1(Cc2ccccc2)[C@H]2c3cc(C(=O)N4CCCC4)n(Cc4ccc(C)o4)c3C[C@H]2CN1C(=O)c1ccccc1 | inactive | – |
| COc1ccc(CCCOC(Cn2ccnc2)c2ccc(OC)cc2)cc1 (centres undefined) | inactive | – |
| CC(C)CO | inactive | – |
| COC(=O)C1=C(C(=O)OC)[C@@H]2N(C)c3ccccc3[C@@]23C[C@@H](C(=O)OC)N(S(=O)(=O)c2cccs2)C3=N1 | – | -14.4% [at 12.4 µM] (inactive) |
| CC(C)[C@@H](OCc1ccccc1)[C@H](C)/C=N\OC[C@@H](C)[C@H](OCc1ccccc1)C(C)C | – | -2.11% [at 12.4 µM] (inactive) |
| O=C(c1ccncc1)N1CCC2(CCCN(C(c3ccccc3)c3ccccc3)C2)CC1 | inactive | – |
| Cc1cc(C)cc(C(=O)NC2C(=O)N3C(C(=O)O)=C(CSc4nnc(C)s4)CSC23)c1 (centres undefined) | inactive | – |
| CO/N=C(\C(=O)N[C@@H]1C(=O)N2C(C(=O)O)=C(COC(C)=O)CS[C@H]12)c1csc(N)n1 (stereo in doubt) | inactive and 10 µM (active) and 10.6 µM (active) | – |
| O=C1N[C@H](Cc2c[nH]c3ccccc23)COC(=O)[C@H](Cc2ccc(F)cc2)C/C=C\C[C@H]1CC(=O)N(CCO)Cc1ccccc1 | 21.2 µM (active) | – |
| Cn1cccc1C(=O)N1CCC2(CC1)CN(c1cccc(-c3ccccc3)c1)C2 | inactive | – |
| Cc1ccc(C(=O)Nc2ccc3c(c2)OCO3)cc1S(=O)(=O)N1CCCCC1 | inactive | – |
| Cc1ccc(C(=O)NNC(=O)c2cc3cc4ccccc4nc3s2)cc1 | 22.4 µM (active) | – |
| O=C1N/C(=C/c2cccn2-c2ccccc2)C(=O)N1c1cccc(Cl)c1 | inactive | – |
| OC[C@H]1O[C@@H](n2cnc3c(N[C@H]4CC5CCC4C5)ncnc32)[C@H](O)[C@@H]1O (some centres undefined) | inactive | – |
| O=C(c1csnn1)N1CCC[C@@]2(CCN(c3cccc(-c4ccccc4)c3)C2)C1 | inactive | – |
| COc1ccc(-c2nc3c(c4c2C[C@H](c2ccccc2)OC4)CN(C(=O)c2cccnc2)CC3)c(C)c1 | – | -2.55% [at 12.4 µM] (inactive) |
| CC(=O)Oc1c2c(c3c(c1CC=C(C)C)O[C@@]14C(=CC5CC1C(C)(C)OC4(C/C=C(\C)C(=O)O)C5=O)C3=O)OC(C)(CCC=C(C)C)C=C2 (some centres undefined) | inactive | – |
| c1ccc2cc(C3=NCCN3)ccc2c1 | inactive | – |
| COc1c(O)c2c(=O)cc(OC)c3c4c(OC)cc(=O)c5c(O)c(OC)c6c(c(c1C[C@@](C)(O)[C@H]6C(C)=O)c23)c54 | inactive | – |
| Nc1ncnc2c1ncn2C1CC(O)C(CO)O1 (centres undefined) | inactive | – |
| CO[C@H]1C=CO[C@@]2(C)Oc3c(C)c(O)c4c(O)c(c(/C=N/N5CCN(C)CC5)c(O)c4c3C2=O)NC(=O)/C(C)=C\C=C[C@H](C)[C@H](O)[C@@H](C)[C@@H](O)[C@@H](C)[C@H](OC(C)=O)[C@@H]1C | inactive | – |
| CN1CCN2c3ccccc3Cc3ccccc3[C@@H]2C1 | inactive | – |
| COc1ccc(/C=C/NC(=O)c2ccc(OC)cc2)cc1 | – | 3.93% [at 12.4 µM] (inactive) |

| SMILES | Potency | activity change, negative = inhibition |
| --- | --- | --- |
| C=CC1=C(C(=O)O)N2C(=O)[C@@H](NC(=O)/C(=N\OCC(=O)O)c3csc(N)n3)[C@H]2SC1 | 11.9 µM (active) | – |
| O=C(CCS(=O)(=O)c1ccc(Br)cc1)NCCc1ccc(Cl)cc1 | inactive | – |
| CC(C)(C)OC(=O)C[C@@H]1C/C=C\C[C@@H](CC(=O)NCCO)C(=O)N[C@H](Cc2c[nH]c3ccccc23)COC1=O | 15 µM (active) | – |
| O=C(NCCc1ccco1)c1nn(Cc2ccccc2)c(=O)c2ccccc12 | inactive | – |
| CCOC(=O)c1sc2nc(CSCC(=O)OCc3ccc(C(=O)OC)o3)[nH]c(=O)c2c1C | inactive | – |
| O=C(CSc1nc2ccccc2c(=O)[nH]1)Nc1nc(-c2ccc(Br)cc2)cs1 | inactive | – |
| CCC(C)[C@@H](N)C(=O)O (some centres undefined) | inactive | – |
| Nc1ncn(C2OC(CO)C(O)C2O)c(=O)n1 (centres undefined) | inactive | – |
| Cc1nn(CC(=O)Nc2ccc3c(c2)OCO3)c(C)c1[N+](=O)[O-] | inactive | – |
| COC(=O)[C@@]1(Cc2ccc(F)cc2)[C@@H]2[C@@H](CC(=O)[C@H]2CC(=O)C(=O)N2CCCC2)CN1C(=O)c1ccccc1 | inactive | – |
| CO[C@H]1COC(=O)[C@@H](OCc2ccccc2)/C=C\[C@H](C)[C@@H](OC)COC(=O)[C@H](OCc2ccccc2)/C=C\[C@@H]1C | – | 33.1% [at 12.4 µM] (inactive) |
| O=C(c1cc(C(F)(F)F)cc(C(F)(F)F)c1)N1CCC2(CCCN(c3ccccn3)C2)CC1 | inactive | – |
| CC[C@H](C)CCCCC(=O)N[C@@H](CCN)C(=O)N[C@H](C(=O)N[C@@H](CCN)C(=O)N[C@H]1CCNC(=O)[C@@H]([C@H](C)O)NC(=O)[C@H](CCN)NC(=O)[C@H](CCN)NC(=O)[C@H](CC(C)C)NC(=O)[C@@H](CC(C)C)NC(=O)[C@H](CCN)NC1=O)[C@@H](C)O (X1-[Dab]T[Dab][Dab][Dab][dL]L[Dab][Dab][dT]; lactam 4-C) | inactive | – |
| CCNc1ccc(C(=O)OCC(=O)N2c3ccccc3NC(=O)C2(C)C)cc1[N+](=O)[O-] | inactive | – |
| CC[C@H](C)[C@H](NC(=O)[C@H](CCCNC(=N)N)NC(=O)[C@H](CCCNC(=N)N)NC(=O)[C@H](CC(C)C)NC(=O)[C@H](Cc1ccccc1)NC(=O)CNC(=O)CNC(=O)[C@@H](N)Cc1ccc(O)cc1)C(=O)N[C@@H](CCCNC(=N)N)C(=O)N1CCC[C@H]1C(=O)N[C@@H](CCCCN)C(=O)N[C@@H](CC(C)C)C(=O)N[C@@H](CCCCN)C(=O)N[C@@H](Cc1c[nH]c2ccccc12)C(=O)N[C@@H](CC(=O)O)C(=O)N[C@@H](CC(N)=O)C(=O)N[C@@H](CCC(N)=O)C(=O)O | inactive | – |
| COc1ccc2c(c1)O[C@@H](c1ccc3c(c1)OCO3)[C@H](OC(=O)NCc1ccco1)C2=O | inactive | – |
| COc1cc([C@H](Cc2ccccc2)NC(C)=O)oc(=O)c1 | 28.2 µM (active) | – |
| CC[C@H](C)[C@@H](NC(=O)O[C@@H]1C(=O)c2cc(OC)ccc2O[C@H]1c1cccc(OC)c1)C(=O)OC | inactive | – |
| COCCNc1ncnc2ccc(-c3cccnc3)cc12 | inactive | – |
| Cc1cc2nc3c(=O)[nH]c(=O)nc-3n(C[C@H](O)[C@H](O)[C@H](O)CO)c2cc1C | inactive | – |
| CC(C)CN1CCc2nc(-c3ccccc3)c3c(c2C1)COC(C)C3 (centres undefined) | – | 8.68% [at 12.4 µM] (inactive) |
| CCOC(=O)C(Cc1ccccc1)NC(=O)CCC(=O)c1ccc(OC)cc1 (centres undefined) | inactive | – |
| O=C(O)c1ccc(/C=C2/SC(=S)N(c3cccc(C(F)(F)F)c3)C2=O)cc1 | inactive | – |
| C/C=C/C1=C(C(=O)O)N2C(=O)[C@@H](NC(=O)[C@H](N)c3ccc(O)cc3)[C@H]2SC1 | inactive | – |
